High-throughput results: PubChem BioAssay, several laboratories
Rows were chosen to be rich in hits. Some 2.2% of all compounds tested hit in one or more screens of this group.
CHO-K1 Ca PAM – nonselective activator or artifact in parental CHO-K1 calcium assay; ATP EC20, Fluo-8 calcium fluorescence; 0% at ATP EC20, 100% at ATP max; activation, % at 3 µM; 360,000 tested, 0.02% active;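 active = activation above the run cutoff, the mean activation of all test compounds plus 3 SD, cut at about 40% in these data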;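 note: peak over basal fluorescence ratio in a 140 s read after ATP addition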
TMEM16A act – activators or potentiators of mouse TMEM16A chloride channel. Q8BHY3. AID 623877. HEK293 TMEM16A/YFP-H148Q/I152L, iodide quench fluorescence; active compounds read low. B-score at 10 µM. 340,000 tested, 0.3% active;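 active = fluorescence-ratio B-score plate-corrected deviation score at least 3 library SD below zero, with starting fluorescence score within 5 deviations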;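 note: channel opened by trigger with iodide after compound preincubation; score built on the fluorescence ratio of max minus min over baseline; more negative score means more quench and so TMEM16A activation or potentiation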
CHO-K1 Ca antag – nonselective inhibitor or artifact in parental CHO-K1 cells; ATP-induced calcium, Fluo-8 fluorescence; inhibition, % at 3 µM; 360,000 tested, 0.6% active;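 active = inhibition above a per-plate cutoff, the plate's mean sample inhibition plus 3 SD, cut at about 24% in these data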;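 note: 0% = DMSO plus EC80 ATP and 100% = DMSO alone without ATP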
CHO-K1 Ca ag – counter-screen for M1 agonists: effect in parental CHO-K1 cells; Fluo-8 calcium fluorescence; scaled to maximal ATP response, vehicle zero; activation, % at 3 µM; 360,000 tested, 0.48% active; in the data active = activation above about 15%;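 note: untransfected CHO-K1 host cells lacking M1 receptor as counterscreen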
ANO1 block – mouse TMEM16A channel inhibition, primary screen | Q8BHY3 | HEK293 TMEM16A/YFP iodide influx fluorescence, ionomycin | normalized B-score (activity score, 25-100; higher = stronger inhibition) at 10 µM | 310,000 tested, 1.2% active;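 active = ratio plate-corrected score three or more library SD toward inhibition, starting fluorescence score within five deviations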;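 note: score derived from kinetic fluorescence span divided by baseline fluorescence per well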
NTR1 agonist – activates human neurotensin receptor 1 | P30989 | NTR1-U2OS beta-arrestin-GFP spot imaging, agonist mode | activation, % at 20 µM | 330,000 tested, 0.17% active | AID 493036;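 active = activation at or above 40% of the spot to cytoplasm intensity ratio, with at least 20 cells analyzed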;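 note: 0% = DMSO without peptide and 100% = 100 nM NTR1 peptide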
Target sequence (P30989 whole entry, looked up): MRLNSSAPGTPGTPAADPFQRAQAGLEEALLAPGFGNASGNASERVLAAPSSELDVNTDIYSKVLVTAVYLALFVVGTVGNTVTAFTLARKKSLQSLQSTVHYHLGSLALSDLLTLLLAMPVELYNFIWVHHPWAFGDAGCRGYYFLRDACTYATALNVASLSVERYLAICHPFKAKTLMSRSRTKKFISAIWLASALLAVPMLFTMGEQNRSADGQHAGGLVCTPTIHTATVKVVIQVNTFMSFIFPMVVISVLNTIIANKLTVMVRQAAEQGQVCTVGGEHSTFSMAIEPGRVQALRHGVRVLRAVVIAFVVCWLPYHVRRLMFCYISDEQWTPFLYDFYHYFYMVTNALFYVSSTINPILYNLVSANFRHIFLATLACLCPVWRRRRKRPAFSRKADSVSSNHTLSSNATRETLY
TMEM16A reconf – reconfirmed blocker of mouse TMEM16A calcium-activated chloride channel | shares compounds with ANO1 block | HEK293 TMEM16A/YFP-H148Q, iodide quench fluorescence; ionomycin added to raise cell calcium | inhibition, % at 10 µM | 2,300 tested, 39% active | AID 652189;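 active = mean duplicate percent inhibition, scaled so buffer wells are 0 and the reference blocker 100, over three buffer SD above buffer mean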
HEK293 Ca mobil – calcium mobilization counter-screen hit for TMEM16A inhibitor series; shares compounds with ANO1 block; TMEM16A/YFP HEK293, Fluo4 calcium mobilization; calcium response (% of ionomycin), % at 10 µM; 2,300 tested, 2% active;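 active = duplicate-averaged calcium signal over 20% of the ionomycin maximum, relative to buffer baseline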;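 note: each well's signal is peak minus trough fluorescence divided by its pre-addition baseline; 0% = buffer wells and 100% = ionomycin wells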
YFP-HEK293 quench – parental YFP-HEK293 iodide quench counter-screen activity. YFP ratio F(max-min)/F0 at 10 µM. AID 652233. ionomycin. shares compounds with ANO1 block. 2,300 tested, under 10 active;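 active = yellow fluorescent protein signal ratio exceeding the buffer control mean by over 5 SD of those controls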;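 note: ratio is mean of duplicate wells from kinetic YFP trace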
ClC-1 rat inh – selectivity of TMEM16A inhibitors: inhibition of rat ClC-1 chloride channel. shares compounds with ANO1 block. CHO ClC-1-YFP, iodide influx fluorescence quench; iodide control reads 0, buffer control 100. ratio percent, % at 10 µM. 2,300 tested, under 10 active;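 active = duplicate-mean ratio percent above the mean of iodide-only control wells, which defines zero, plus 5 of their SD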;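 note: higher percent means stronger block of ClC-1 iodide influx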
The depositor's hits bear a star; i = inactive; nt = no result shown.

SMILES	CHO-K1 Ca PAM	TMEM16A act	CHO-K1 Ca antag	CHO-K1 Ca ag	ANO1 block	NTR1 agonist	TMEM16A reconf	HEK293 Ca mobil	YFP-HEK293 quench	ClC-1 rat inh
CCOc1ccc(NS(=O)(=O)c2ccc(NC(=S)NC(=O)CC(C)C)cc2)cc1	19	i	8	11	100*	27	38%*	i	-0.94	-12
CCCCn1c(SCc2ccc(C(=O)OC)o2)nc2cc(S(N)(=O)=O)ccc21	10	i	0	3	25*	4	18%*	i	-1.1	-13
Cc1cc(C(=O)CSc2nnnn2C)c(C)n1-c1ccc2c(c1)OCCO2	9	i	-3	4	i	-3	nt	nt	nt	nt
CC1CN(C(=O)COC(=O)c2ccc(Cl)c(N)c2)CC(C)O1 (stereo not given)	18	i	-9	3	i	-1	nt	nt	nt	nt
CN(C)S(=O)(=O)c1cccc(COC(=O)c2cnccn2)c1	17	i	-14	1	i	-2	nt	nt	nt	nt
O=C(NNS(=O)(=O)c1ccc(F)cc1)c1cc2ccccc2cc1O	12	i	-6	4	100*	1	24%*	i	-0.74	-12
CCc1ccc(C(=O)OCC(=O)c2c(N)n(CC(C)C)c(=O)n(C)c2=O)cc1	-2	i	3	10	25*	6	i	i	-0.88	-10
COCCNC(=O)C1(C)CCCN(C(=O)c2ccccc2OC(F)(F)F)C1 (stereo not given)	15	nt	-3	0	nt	nt	nt	nt	nt	nt
O=C(c1cccc([N+](=O)[O-])c1)N1CCN(S(=O)(=O)/C=C/c2ccccc2)CC1	16	i	-12	1	nt	2	nt	nt	nt	nt
S=c1[nH]c2cc(-c3ccccc3)ccc2o1	-8	i	0	1	25*	1	i	i	-1	-10
O=S(=O)(Nc1nc2ccccc2nc1Cl)c1cccc(C(F)(F)F)c1	14	i	-15	8	25*	1	21%*	i	-1.1	-10
O=C(O)c1ccc(CN2C(=O)c3ccc(Oc4ccc([N+](=O)[O-])cc4)cc3C2=O)cc1	-13	i	15	0	i	2	nt	nt	nt	nt
O=C(Nc1nc(-c2ccc(-c3ccccc3)cc2)cs1)C1CCCO1 (stereo not given)	11	i	6	1	100*	1	i	i	-0.9	-21
N#Cc1cc([N+](=O)[O-])ccc1NC(=O)COC(=O)C1CCC(=O)N1 (stereo not given)	11	i	-6	1	nt	4	nt	nt	nt	nt
Cc1ccc(Nc2ncc3c(=O)[nH][nH]c(=O)c3n2)cc1	3	i	-2	0	nt	nt	nt	nt	nt	nt
CCN(CC)S(=O)(=O)c1cccc(NC(=O)CSc2nc3ccccc3[nH]2)c1	12	i	-2	8	100*	1	16%*	i	-0.95	-12
CC(OC(=O)CCc1nc2ccccc2c(=O)[nH]1)C(=O)c1ccc(C(C)(C)C)cc1 (stereo not given)	8	i	16	12	100*	15	28%*	i	-1	-24
COC(=O)CCc1cccc(CCC(=O)OC)c1	2	i	-13	0	25*	-3	i	i	-0.97	-8
O[C@H]1CN(CC2CCCCC2)[C@@H](c2ccccc2)C[C@@H]1n1cc(C2CC2)nn1	17	nt	-4	1	nt	nt	nt	nt	nt	nt
Cc1cc(-n2c(=O)c(C#N)cc3c(=O)n4ccccc4nc32)no1	22	i	-2	1	i	-2	nt	nt	nt	nt
CCCN(CCC)S(=O)(=O)c1ccc(C(=O)Nc2nnc(CSC)o2)cc1	11	i	-4	0	i	1	nt	nt	nt	nt
CCN(CC)S(=O)(=O)c1ccc(NC(=O)c2ccc(N(C)S(C)(=O)=O)cc2)cc1	-5	i	9	4	100*	2	20%*	i	-1	-13
NS(=O)(=O)c1ccc(CCNC(=O)COC(=O)CCc2c[nH]c3ccccc23)cc1	-12	i	-13	1	nt	0	nt	nt	nt	nt
O=C(CSC1=NCCS1)Nc1ccnc2ccccc12	-5	i	20	11	100*	1	18%*	i	-1.1	-22
COc1ccc(NC(=O)C2CCN(S(=O)(=O)c3ccc(N4CCCC4=O)cc3)CC2)c(OC)c1	-10	i	-4	1	i	0	nt	nt	nt	nt
SMILES	CHO-K1 Ca PAM	TMEM16A act	CHO-K1 Ca antag	CHO-K1 Ca ag	ANO1 block	NTR1 agonist	TMEM16A reconf	HEK293 Ca mobil	YFP-HEK293 quench	ClC-1 rat inh
Cc1oncc1-c1csc(-c2ccccc2)n1	-8	i	-7	0	100*	2	i	i	-0.93	-12
CSc1ccc(C(=O)C2CCCN(C(=O)CCc3c(C)nn(C)c3C)C2)cc1 (stereo not given)	-9	i	13	9	25*	0	i	i	-0.89	-11
CN(c1cccc(NC(=O)Nc2cccc(Cl)c2)c1)S(C)(=O)=O	1	i	20	18*	100*	4	42%*	i	-1	-12
COCCCN1C(=O)C(CC(=O)NCc2cccs2)CC(C(=O)N2CCCCCC2)=C1C (stereo not given)	16	nt	-19	1	nt	nt	nt	nt	nt	nt
COc1cccc(Oc2ccc(S(=O)(=O)N3CCOCC3)cc2[N+](=O)[O-])c1	8	i	-10	0	nt	4	nt	nt	nt	nt
CCCn1c2ccccc2c2nnc(SCC(=O)Nc3ncccn3)nc21	23	i	-15	3	100*	1	i	i	-1.2	-6
Cc1cc(=O)oc2cc(OCC(=O)OCC(=O)N3CCc4ccccc43)ccc12	27	i	-7	6	25*	-2	i	i	-1.3	2
Cn1c(=O)oc2cc(S(=O)(=O)NCCC(=O)NC3CCCC3)ccc21	16	i	-11	1	100*	1	i	i	-1	-9
Cc1ccc(S(=O)(=O)NC(=O)N2CCCC2)cc1	-8	i	-10	0	nt	nt	nt	nt	nt	nt
CCCC(C)(C)C(=O)N1CCC1(C)C(=O)NS(=O)(=O)c1cccc(Cl)c1 (stereo not given)	-8	nt	5	-1	nt	nt	nt	nt	nt	nt
Cc1ccc(C(=O)Nc2ccc(C)c(S(=O)(=O)Nc3ccccc3Cl)c2)s1	19	i	-12	6	100*	0	i	i	-0.22	18
